Screening data deposited in PubChem by National Center for Advancing Translational Sciences (NCATS).
AmpC no deterg = inhibitors of E. coli AmpC beta-lactamase without detergent; P00811; AmpC nitrocefin hydrolysis, absorbance 480 nm, 0.0001% Triton; Potency, µM (titrated, usually from 57.1 µM), for inactives: at the highest dose activity change, negative = inhibition, usual class: inhibitors; 330,000 tested, 0.52% active;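 note: plate controls were no compound for no effect and no enzyme for full effect; nearly all actives have a fitted effect of over 20% in size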
Target sequence (P00811 whole entry, looked up): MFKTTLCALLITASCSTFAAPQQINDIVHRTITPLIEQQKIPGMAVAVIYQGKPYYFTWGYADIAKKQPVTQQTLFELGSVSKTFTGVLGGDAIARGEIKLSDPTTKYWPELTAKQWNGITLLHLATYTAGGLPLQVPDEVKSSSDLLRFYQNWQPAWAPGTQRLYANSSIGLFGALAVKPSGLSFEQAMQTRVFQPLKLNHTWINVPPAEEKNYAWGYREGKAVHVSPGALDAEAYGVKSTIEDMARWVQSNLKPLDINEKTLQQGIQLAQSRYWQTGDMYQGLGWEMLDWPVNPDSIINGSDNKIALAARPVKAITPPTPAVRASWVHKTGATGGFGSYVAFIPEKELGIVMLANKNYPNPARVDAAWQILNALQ
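20 mM phosphate pH 7.0 + 0.01% (detergent screen) or 0.0001% Triton X-100; 5.3 nM AmpC reagent; cpd preinc 15 min RT; nitrocefin (800 uM stock) to start; A480 q20 s × 4 min; Activity was normalised to no-enzyme and no-compound control wells.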
Pf growth 48h = inhibits P. falciparum growth in the first generation, 48 h; P. falciparum luciferase growth in erythrocytes, 48 h; Potency, µM (highest dose often 28.7 µM), for inactives: top-dose activity change, negative = inhibition, actives largely listed as inhibitors; 310,000 tested, 5.9% active; AID 504832; note: % is set by controls: 0 for no effect and ±100 for the full control effect
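Compounds are pin-transferred into medium, infected erythrocytes (2% hematocrit, 0.1% parasitemia final) are added, and plates sit one parasite generation at 37 C in 5% CO2. Detection reagent is then added and luminescence measured.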
Sm TGR inh = S. mansoni TGR enzyme inhibition; purified TGR, DTNB reduction, TNB absorbance 405 nm; AID 485364; 360,000 tested, 3% active; Potency, µM (doses to about 114 µM), inactives show at the highest dose activity change, negative = inhibition, hits mostly inhibitors; note: % is set by controls: 0 for no effect and ±100 for the full control effect; nearly all actives have a fitted effect of over 60% in size
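First, TGR (20 nM dispensed) and NADPH were mixed with compound. Second, a 15 min room-temperature incubation followed. Third, further NADPH and then DTNB were added to start the reaction. Finally, TNB absorbance was monitored kinetically.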
SARS PLP yeast = inhibitors of SARS-CoV papain-like protease in yeast; S. cerevisiae expressing SARS-CoV PLpro, growth rescue; AID 485353; Potency, µM (top dose mostly 32.9 µM), for inactives: at the top dose activity, positive = growth rescue, actives largely listed as activators; 330,000 tested, 0.19% active; calls by dose curve; note: 0% is about no effect; nearly all actives have a fitted effect of over 55% in size
Pf growth 96h = P. falciparum growth inhibition at 96 hours; P. falciparum luciferase reporter growth, 96 h; Potency, µM (titrated, usually from 28.7 µM), inactives show at the top dose activity change, negative = inhibition, hits mostly inhibitors; 320,000 tested, 6.9% active; AID 504834; note: % is set by controls: 0 for no effect and ±100 for the full control effect
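Erythrocytes infected with luciferase-expressing P. falciparum were dispensed at 2% hematocrit and 0.05% parasitemia (final), then incubated with compounds 96 hours at 37 C in 5% CO2. Luminescence after detection reagent addition reported growth.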
AmpC detergent = AmpC beta-lactamase inhibition with detergent present. P00811. AmpC hydrolysis of nitrocefin, absorbance 480 nm, 0.01% Triton. Potency, µM (highest dose often 114 µM), for inactives: at the highest dose activity change, negative = inhibition, usual class: inhibitors. 370,000 tested, 0.041% active. AID 485294;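 note: 0% = no-compound wells and -100% = no-enzyme wells; nearly all actives have a fitted effect of over 25% in size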
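20 mM phosphate pH 7.0 + 0.01% (detergent screen) or 0.0001% Triton X-100; 5.3 nM AmpC reagent; cpd preinc 15 min RT; nitrocefin (800 uM stock) to start; A480 q20 s × 4 min; Activity was normalised to no-enzyme and no-compound control wells.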
An asterisk follows results filed as active; ? = inconclusive; . = no result shown; [ ] = remark or other dose. In the library only some 12% were active in any assay of this set; here they are far more common. Unless noted, calls come from the whole dose curve; as a rule, active = well fitted curve in the direction sought with a large enough effect; inconclusive = small, poorly fitted or top-dose-only effect, or another doubt; inactive = no such curve, though single readings can be large; an effect the other way counts as inactive or inconclusive. Potency is the fitted concentration of half-maximal effect.

SMILES	AmpC no deterg	Pf growth 48h	Sm TGR inh	SARS PLP yeast	Pf growth 96h	AmpC detergent
CS(=O)(=O)N1CCN(C(=O)c2cc(-c3ccncc3)nc3ccc(Cl)cc23)CC1	.	-3%	5%	.	22%	1%
CCc1ccc(NC(=O)C(CC)n2c(=O)c(C(F)(F)F)nc3ccccc32)cc1 (configuration not stated)	.	.	0%	.	.	1%
O=C(Oc1ccc(=O)n(-c2ccccc2)n1)c1cccc(Cl)c1	-14%	32%	16µM*	2%	42%	?
O=C(NCCO)/C(=C/c1ccc(Br)cc1)NC(=O)c1cccs1	-11%	5%	3%	-3%	-1%	1%
O=C(Nc1nc(-c2ccccn2)cs1)c1cc(Cl)ccc1[N+](=O)[O-]	-41%	13µM*	-25%	-5%	2.3µM*	?
CN(C)S(=O)(=O)c1ccc(C(=O)NCCS(=O)(=O)N2CCN(c3ccccc3)CC2)cc1	.	.	-1%	.	.	-7%
O=C(CCl)N1CCN(S(=O)(=O)c2ccc3ccccc3c2)CC1	1%	?	5.6µM*	8%	?	4%
COc1cc(/C=C/C(=O)O)ccc1OS(=O)(=O)c1cc(C)ccc1C	-33%	-4%	0%	-1%	32%	-25%
O=C(Nc1c2ccccc2nc2ccccc12)C(Cl)(Cl)Cl	-18%	1µM*	-15%	-35%	36%	-4%
CS(=O)(=O)N1CCc2cc(C(=O)NCc3ccccc3)ccc21	.	.	6%	.	.	23%
COc1ccc(N2CCN(S(=O)(=O)c3ccc(F)c(C(=O)Nc4ccccc4Cl)c3)CC2)cc1	.	.	2%	.	.	-1%
O=C(CCSc1nc(-c2ccco2)cc(C(F)(F)F)n1)NCc1cccs1	-5%	?	-1%	-9%	?	-1%
O=C(CNC(=O)C1CCCCC1)Nc1cc(Cl)ccc1Cl	-11%	?	-16%	20%	2%	3%
COc1cc(OC)c2c(c1O)OC(c1ccccc1)CC2=O (configuration not stated)	-26%	32%	50µM*	1%	9%	4%
N#Cc1nn(-c2c(Cl)cc(C(F)(F)F)cc2Cl)c(N)c1S(=O)C(F)(F)F (configuration not stated)	.	1.9µM*	.	.	-23%	.
COC(=O)C1=C(C(=O)OC)C(c2ccccc2O)c2sc(=O)[nH]c2S1 (configuration not stated)	-23%	10%	40µM*	-5%	5%	-13%
CCOC(=O)N1CCC(NC(=O)c2ccc3c(c2)N(Cc2ccc(Cl)cc2)C(=O)c2ccccc2S3(=O)=O)CC1	.	.	1%	.	.	2%
O=C(Nc1ccc(Cc2ccncc2)cc1)C1CCC(N2C(=O)C3C4C=CC(C4)C3C2=O)CC1 (configuration not stated)	60%	.	0%	-20%	12µM*	-3%
CC(C)(C)c1cc(Br)c(O)c(N=Nc2ccc(S(=O)(=O)N3CCOCC3)cc2)c1	-21%[11.4 µM]	12µM*	-4%	-1%	10µM*	?
O=C(Cn1c(=O)nc(-c2ccccc2)c2cc(Cl)ccc21)Nc1ccc(F)c(Cl)c1	.	.	2%	.	.	-3%
CCOC(=O)N1CCN(C(=O)c2ccc3c(c2)NC(=O)/C(=C\c2ccc(OC)c(OC)c2)S3)CC1	139%	?	1%	2%	13µM*	-6%
COc1cccc(COC(=O)c2ccc(-c3nnn(Cc4ccccc4)n3)cc2)c1	.	.	-8%	.	.	-1%
CC(C)(C)c1cc[n+](C2=C([O-])c3ccccc3C(=O)/C2=N\S(=O)(=O)c2cccs2)cc1	-11%	1.3µM*	-28%	0%	2.1µM*	-4%
CCCCC(=O)N1CCN(c2nc3ccc(OCC)cc3s2)CC1	0%	?	4%	-8%	12µM*	-14%
Cc1ccc(NC(=O)C2CCCN2C(=O)OCc2ccccc2)c(O)c1 (configuration not stated)	-8%	?	2%	0%	5.2µM*	-6%
SMILES	AmpC no deterg	Pf growth 48h	Sm TGR inh	SARS PLP yeast	Pf growth 96h	AmpC detergent
CCN(Cc1ccccc1)S(=O)(=O)c1ccc(F)c(C(=O)Nc2ccc(C(C)C)cc2)c1	.	.	8%	.	.	-7%
COc1ccc(S(=O)(=O)Nc2ccc3c(c2)N(C(C)=O)CCC3)cc1F	.	.	1%	.	.	-2%
COc1cccc(CNC(=O)CCC2CCCN(c3cc(C)nc(N(C)C)n3)C2)c1 (configuration not stated)	35%	?	-3%	0%	?	2%
COc1cc(Br)cc2cc(C(=O)N3CCCCC3C)c(=O)oc12 (configuration not stated)	-19%	-14%	-7%	2%	.	?
CCN(c1ccccc1)S(=O)(=O)c1cc(C(=O)Nc2ccccc2Cl)ccc1F	-37%	-4%	0%	21%	2.9µM*	?
COc1ccc2nc(N(Cc3cccnc3)C(=O)c3ccc(Cl)cc3)sc2c1	.	.	-2%	.	.	-1%
O=C(CSc1n[nH]c(-c2ccncc2)n1)Nc1ccccc1Cl	?	2%	4%	-4%	3%	?
COc1ccc(CNC(=O)COC(=O)c2ccc(S(=O)(=O)N3CCOCC3)cc2)cc1	0%	.	.	21%	.	.
O=C(Nc1cccc2ccccc12)NC1Cc2ccccc2C1	-18%	32%	104%	0%	?	-6%
O=C(O)C1=C[C@H](c2ccc(F)cc2)C[C@H](OCc2ccc(CO)cc2)O1	-21%	44%	35µM*	-4%	-2%	3%
CC(NC(=O)c1ccc(CS(=O)(=O)c2cccc(C(F)(F)F)c2)o1)c1ccc2c(c1)OCCO2 (configuration not stated)	18%	.	7%	3%	-20%	?
COCCN(CCOC)S(=O)(=O)c1ccc(C(=O)Nc2nc(C)c(C(C)=O)s2)cc1	0%	0%	-1%	-15%	?	-4%
COc1ccc(NC(=O)c2ccco2)cc1NC(=O)COc1cc(C)ccc1C(C)C	.	.	-3%	.	.	5%
Cc1cc(F)ccc1NC(=O)c1cc(S(=O)(=O)N2CCc3ccccc32)cn1C	-46%	?	15%	0%	10µM*	-3%
O=C(CSc1n[nH]c(Cc2ccccc2)n1)Nc1ccccc1Br	-20%	-38%	12%	-17%	5%	2%
Cc1oc2c(CN3CCCC(C)C3)c(O)ccc2c(=O)c1-c1ccccc1 (configuration not stated)	-13%	6.6µM*	-18%	-1%	8.3µM*	-1%
O=C(Cn1c2[n+](c3ccc(C(F)(F)F)cc31)CCCCC2)c1cccc([N+](=O)[O-])c1	-2%	15µM*	-19%	-3%	13µM*	-5%
